# Assay results from PubChem BioAssay AID1159580 (chemical genetic matrix, 2015).
# The campaign covered roughly 5,500 compounds. About 2,000 (36%) were called active. Another 18% or so got no clear call; they are omitted. The list shows a part of the results. A number with no mark means an inactive call. No stated cut-off is given here; in the data, active means normalized growth mostly below about 0.91 (no sharp cut-off); inconclusive means no clear call, values can overlap the other calls; inactive means mostly above about 0.92.
# Assay: chemical genetic growth profiling, strain panel (AID 1159580);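 further: tested at 20 µM; growth read once vehicle control cultures reached saturation at 30 °C; 1 = growth at the plate median or of vehicle wells; lower values mean less growth of the strain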
# Settings: growth OD
smiles,measurement,setting,value
COc1cc(OC)c2c(OC)c(-c3ccc4c(c3)OCO4)c(=O)oc2c1,normalized growth,"S. cerevisiae deletion strains, locus YJR075W, strain HOC1, hits give low values",0.972
same,normalized growth,"S. cerevisiae deletion strains, locus YKL009W, strain mrt4, hits give low values",1
same,normalized growth,"S. cerevisiae deletion strains, locus YKL068W, hits give low values",0.984
same,normalized growth,"S. cerevisiae deletion strains, locus YKL085W, strain MDH1 (second series), hits give low values",0.99
same,normalized growth,"S. cerevisiae deletion strains, locus YKL085W, strain MDH1, hits give low values",0.99
same,normalized growth,"S. cerevisiae deletion strains, locus YKL160W, strain elf1, hits give low values",0.931
same,normalized growth,"S. cerevisiae deletion strains, locus YKL190W, strain CNB1, hits give low values",0.984
same,normalized growth,"S. cerevisiae deletion strains, locus YKR001C, strain vps1, hits give low values",0.927
same,normalized growth,"S. cerevisiae deletion strains, locus YKR026C, strain gcn3, hits give low values",0.992
same,normalized growth,"S. cerevisiae deletion strains, locus YKR091W, strain srl3, hits give low values",0.978
same,normalized growth,"S. cerevisiae deletion strains, locus YLL001W, strain dnm1, hits give low values",0.97
same,normalized growth,"S. cerevisiae deletion strains, locus YLL026W, hits give low values",0.979
same,normalized growth,"S. cerevisiae deletion strains, locus YLL041C, strain sdh2, hits give low values",0.987
same,normalized growth,"S. cerevisiae deletion strains, locus YLR027C, strain aat2, hits give low values",0.934
same,normalized growth,"S. cerevisiae deletion strains, locus YLR039C, strain RIC1, hits give low values",0.865
same,normalized growth,"S. cerevisiae deletion strains, locus YLR058C, strain SHM2, hits give low values",0.99
same,normalized growth,"S. cerevisiae deletion strains, locus YLR102C, strain apc9, hits give low values",1
same,normalized growth,"S. cerevisiae deletion strains, locus YLR113W, strain HOG1, hits give low values",0.917
same,normalized growth,"S. cerevisiae deletion strains, locus YLR221C, strain rsa3, hits give low values",0.943
same,normalized growth,"S. cerevisiae deletion strains, locus YLR258W, strain gsy2, hits give low values",0.959
same,normalized growth,"S. cerevisiae deletion strains, locus YLR262C, strain YPT6 (second series), hits give low values",0.783 (active)
same,normalized growth,"S. cerevisiae deletion strains, locus YLR262C, strain YPT6, hits give low values",0.879
same,normalized growth,"S. cerevisiae deletion strains, locus YLR268W, strain sec22, hits give low values",0.946
same,normalized growth,"S. cerevisiae deletion strains, locus YLR320W, strain mms22, hits give low values",0.867 (active)
same,normalized growth,"S. cerevisiae deletion strains, locus YLR330W, strain CHS5, hits give low values",0.991
same,normalized growth,"S. cerevisiae deletion strains, locus YLR342W, strain FKS1 (second series), hits give low values",0.952
same,normalized growth,"S. cerevisiae deletion strains, locus YLR342W, strain FKS1, hits give low values",0.957
same,normalized growth,"S. cerevisiae deletion strains, locus YLR357W, strain rsc2, hits give low values",0.997
same,normalized growth,"S. cerevisiae deletion strains, locus YLR370C, strain arc18, hits give low values",0.981
same,normalized growth,"S. cerevisiae deletion strains, locus YLR371W, strain rom2, hits give low values",0.984
same,normalized growth,"S. cerevisiae deletion strains, locus YLR384C, strain iki3, hits give low values",0.977
same,normalized growth,"S. cerevisiae deletion strains, locus YLR418C, strain cdc73, hits give low values",0.849
same,normalized growth,"S. cerevisiae deletion strains, locus YML016C, strain PPZ1, hits give low values",0.985
same,normalized growth,"S. cerevisiae deletion strains, locus YML032C, strain rad52, hits give low values",0.995
same,normalized growth,"S. cerevisiae deletion strains, locus YML120C, strain ndi1, hits give low values",0.998
same,normalized growth,"S. cerevisiae deletion strains, locus YML124C, strain tub3, hits give low values",0.986
same,normalized growth,"S. cerevisiae deletion strains, locus YMR058W, strain fet3, hits give low values",0.962
same,normalized growth,"S. cerevisiae deletion strains, locus YMR078C, strain ctf18, hits give low values",0.991
same,normalized growth,"S. cerevisiae deletion strains, locus YMR125W, strain sto1, hits give low values",1
same,normalized growth,"S. cerevisiae deletion strains, locus YMR129W, hits give low values",0.989
same,normalized growth,"S. cerevisiae deletion strains, locus YMR205C, strain PFK2, hits give low values",0.866 (active)
same,normalized growth,"S. cerevisiae deletion strains, locus YMR223W, strain ubp8, hits give low values",0.981
same,normalized growth,"S. cerevisiae deletion strains, locus YMR231W, strain pep5, hits give low values",0.973
same,normalized growth,"S. cerevisiae deletion strains, locus YMR263W, strain SAP30, hits give low values",0.966
same,normalized growth,"S. cerevisiae deletion strains, locus YMR307W, strain GAS1, hits give low values",0.905
same,normalized growth,"S. cerevisiae deletion strains, locus YNL067W, strain RPL9B, hits give low values",0.99
same,normalized growth,"S. cerevisiae deletion strains, locus YNL071W, strain lat1, hits give low values",0.816 (active)
same,normalized growth,"S. cerevisiae deletion strains, locus YNL128W, strain TEP1, hits give low values",1
same,normalized growth,"S. cerevisiae deletion strains, locus YNL153C, strain GIM3, hits give low values",0.988
same,normalized growth,"S. cerevisiae deletion strains, locus YNL183C, strain NPR1, hits give low values",0.888
same,normalized growth,"S. cerevisiae deletion strains, locus YNL209W, strain ssb2, hits give low values",0.987
same,normalized growth,"S. cerevisiae deletion strains, locus YNL233W, strain BNI4, hits give low values",0.965
same,normalized growth,"S. cerevisiae deletion strains, locus YNL248C, strain rpa49, hits give low values",0.978
same,normalized growth,"S. cerevisiae deletion strains, locus YNL250W, strain rad50, hits give low values",0.997
same,normalized growth,"S. cerevisiae deletion strains, locus YNL271C, strain bni1, hits give low values",0.987
same,normalized growth,"S. cerevisiae deletion strains, locus YNL298W, strain CLA4, hits give low values",0.997
same,normalized growth,"S. cerevisiae deletion strains, locus YNL307C, strain MCK1, hits give low values",0.792 (active)
same,normalized growth,"S. cerevisiae deletion strains, locus YNL322C, strain KRE1 (second series), hits give low values",0.993
same,normalized growth,"S. cerevisiae deletion strains, locus YNL322C, strain KRE1, hits give low values",0.993
same,normalized growth,"S. cerevisiae deletion strains, locus YNR049C, strain mso1, hits give low values",0.992
same,normalized growth,"S. cerevisiae deletion strains, locus YNR052C, strain pop2, hits give low values",0.991
same,normalized growth,"S. cerevisiae deletion strains, locus YOL006C, strain TOP1, hits give low values",0.89
same,normalized growth,"S. cerevisiae deletion strains, locus YOL012C, strain htz1",0.711
same,normalized growth,"S. cerevisiae deletion strains, locus YOL147C, strain pex11, hits give low values",0.985
same,normalized growth,"S. cerevisiae deletion strains, locus YOR001W, strain rrp6, hits give low values",0.991
same,normalized growth,"S. cerevisiae deletion strains, locus YOR061W, strain CKA2, hits give low values",0.989
same,normalized growth,"S. cerevisiae deletion strains, locus YOR069W, strain VPS5, hits give low values",0.988
same,normalized growth,"S. cerevisiae deletion strains, locus YOR070C, strain gyp1, hits give low values",0.977
same,normalized growth,"S. cerevisiae deletion strains, locus YOR080W, strain dia2, hits give low values",0.989
same,normalized growth,"S. cerevisiae deletion strains, locus YOR083W, strain WHI5, hits give low values",0.937
same,normalized growth,"S. cerevisiae deletion strains, locus YOR106W, strain vam3, hits give low values",0.957
same,normalized growth,"S. cerevisiae deletion strains, locus YOR136W, strain idh2, hits give low values",0.99
same,normalized growth,"S. cerevisiae deletion strains, locus YOR144C, strain elg1, hits give low values",0.982
same,normalized growth,"S. cerevisiae deletion strains, locus YOR184W, strain ser1, hits give low values",0.891
same,normalized growth,"S. cerevisiae deletion strains, locus YOR231W, strain MKK1, hits give low values",0.943
same,normalized growth,"S. cerevisiae deletion strains, locus YOR265W, strain rbl2, hits give low values",0.981
same,normalized growth,"S. cerevisiae deletion strains, locus YOR270C, strain vph1, hits give low values",0.835
same,normalized growth,"S. cerevisiae deletion strains, locus YOR290C, strain snf2, hits give low values",0.932
same,normalized growth,"S. cerevisiae deletion strains, locus YOR316C, strain cot1, hits give low values",0.983
same,normalized growth,"S. cerevisiae deletion strains, locus YPL051W, strain arl3, hits give low values",0.899 (active)
same,normalized growth,"S. cerevisiae deletion strains, locus YPL055C, strain LGE1, hits give low values",0.949
same,normalized growth,"S. cerevisiae deletion strains, locus YPL078C, strain atp4, hits give low values",0.945
same,normalized growth,"S. cerevisiae deletion strains, locus YPL106C, strain sse1, hits give low values",0.945
same,normalized growth,"S. cerevisiae deletion strains, locus YPL240C, strain hsp82, hits give low values",0.984
same,normalized growth,"S. cerevisiae deletion strains, locus YPL241C, strain CIN2, hits give low values",0.992
same,normalized growth,"S. cerevisiae deletion strains, locus YPL256C, strain CLN2, hits give low values",0.959
same,normalized growth,"S. cerevisiae deletion strains, locus YPR119W, strain clb2, hits give low values",0.97
same,normalized growth,"S. cerevisiae deletion strains, locus YPR141C, strain kar3, hits give low values",1
same,normalized growth,"S. cerevisiae deletion strains, locus YPR163C, strain tif3, hits give low values",0.969
same,normalized growth,"S. cerevisiae deletion strains, locus YPR167C, strain met16, hits give low values",0.989
same,normalized growth,"S. cerevisiae deletion strains, strain wtn01, hits give low values",0.968
same,normalized growth,"S. cerevisiae strains, strain wild type, hits give low values",0.982
